Screening results (PubChem BioAssay)
CF NFkB inh = inhibitors of PAF-induced NF-kB signaling, primary screen, cell-based, GFP fluorescence, uHTS | 360,000 tested, 0.86% active | KKLEB NF-kB-GFP reporter, GFP fluorescence overnight | inhibition, % at 5 µM;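 active means at least 50% inhibition at 5 µM, scaled per plate between neutral and stimulator controls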;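 further: PAF is a Pseudomonas aeruginosa culture filtrate used as stimulus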
Peg3 promoter = Peg3 promoter-driven luciferase inhibitors, primary screen, cell-based, HeLa, luciferase luminescence | HeLa PEG-Prom luciferase reporter, overnight | inhibition, % at 20 µM | 360,000 tested, 1.7% active;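 active means inhibition of at least 50% at 20 µM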
KKLEB tox = cytotoxicity in KKLEB CF airway cells, primary screen, cytotoxicity control for CF NF-kB inhibitor project, cell-based, uHTS, fluorescence assay plates; KKLEB CF airway cells viability, ATPlite luminescence, overnight; hits give low values; cells stimulated with P. aeruginosa culture filtrate; activity change (cytotoxicity), % at 5 µM; 360,000 tested, 0.36% active;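 active means corrected activity change at or below -50% at 5 µM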
HIF-2a block = HIF-2a reporter inhibitors, primary screen, luminescence, 786-0 RCC cells; inhibition, % at 18.8 µM; 360,000 tested, 0.72% active; 786-0 RCC cells HIF-2a reporter, luciferase luminescence, overnight; AID 624352, 2012;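 active means inhibition of the luminescence signal of 40% or more relative to plate controls, in a single-dose primary screen at 18.75 µM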
TWEAK Fn14 block = inhibitors of TWEAK-Fn14 signaling, primary screen, luciferase reporter cells, uHTS; TWEAK-stimulated Fn14 reporter cells, luciferase luminescence, 8 h; 360,000 tested, 2% active; inhibition, % at 10 µM; in the data active means inhibition above about 50%
TROY signal inh = inhibitors of TROY-driven NF-kB signaling, primary screen, Q293 LMP1-TROYcd cells, NF-kB luciferase, uHTS. Q293 LMP1-TROYcd NF-kB luciferase reporter, 4 h. AID 1347056, 2019. 360,000 tested, 0.98% active. inhibition, % at 10 µM;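 active means compounds whose plate-normalised and pattern-corrected inhibition of the luciferase reporter signal at the single screening dose is 50% or more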
Hits are given with their value; i = inactive; nt = not tested or not shown. Hits are enriched below; roughly 4% of the tested compounds scored in any of these assays.

SMILES | CF NFkB inh | Peg3 promoter | KKLEB tox | HIF-2a block | TWEAK Fn14 block | TROY signal inh
Cc1cccc(NS(=O)(=O)c2cc(C(=O)OC(C)C(=O)NCc3ccc4c(c3)OCO4)ccc2C)c1 (configuration not stated) | i | i | i | i | 52.8 | i
Cn1nc(C(F)(F)F)c2cc(C(=O)Nc3ccc(C(F)(F)F)cc3)sc21 | i | i | i | i | i | 51
c1ccc(-c2nc3c4ccccc4ccn3c2Cc2ccsc2)cc1 | i | i | i | i | i | i
O=C(CCCOc1ccc(Cl)cc1Cl)NCCCO | i | i | i | i | i | i
c1cc2c(cc1Nc1nc(-c3ccc4c(c3)OCO4)cs1)OCCO2 | i | i | i | i | 56 | i
CCN(CC)CCn1c(NS(=O)(=O)c2ccc(C)cc2)nc2ccccc21 | i | i | i | i | i | i
COc1ccc(-n2c(C(C)n3nc(C)c([N+](=O)[O-])c3C)n[nH]c2=S)cc1 (configuration not stated) | i | i | i | i | i | i
Cc1ccc(CC(NC(=O)C2CCCCC2)C(=O)O)cc1 (configuration not stated) | i | i | i | i | i | i
COc1ccccc1NC(=O)NC1(C(=O)N2CCCCC2)CCCCC1 | i | i | i | i | i | i
O=C(Nc1nnc(C2CC2)s1)C1CC(=O)N(c2ccc3c(c2)OCCO3)C1 (configuration not stated) | i | i | i | i | 78 | 51
NC(CCc1ccccc1)c1csc(Nc2ccc(C(=O)c3ccccc3)cc2)n1 (configuration not stated) | i | 88 | i | i | i | i
COc1ccc(Cl)cc1NC(=O)c1cc(-c2ccccc2O)n[nH]1 | i | i | i | i | i | i
O=C(Nc1ccc(Br)cc1)C1CCN(C(=O)c2ccco2)CC1 | i | i | i | i | 55 | i
Cc1cccc(-c2nc(S(=O)(=O)c3ccccc3)c(N3CCOCC3)o2)c1 | i | i | i | i | i | i
Cc1cc2nc(C3CCCCC3)c(Cc3ccsc3)n2c(C)c1Br | nt | nt | nt | i | i | i
O=c1[nH]c(Sc2ccc([N+](=O)[O-])cc2[N+](=O)[O-])nc2ccccc12 | i | i | i | i | i | i
Cc1ccc(C2(CCNS(=O)(=O)c3ccc(C)cc3)CCOC(C(C)C)C2)cc1 (configuration not stated) | i | i | i | i | i | i
CCCCN(C(=O)c1oc2ccc(OCC)cc2c1C)c1c(N)n(CC(C)C)c(=O)[nH]c1=O | i | i | i | i | i | i
CCCNC(=O)c1ccc(N2CCC3(CC2)CC(c2cccc(Br)c2)=NO3)c(NC(=O)c2ccc(Cl)c([N+](=O)[O-])c2)c1 | i | 73 | i | i | i | i
Cc1nnc(SCC(=O)NC2CCCCC2)[nH]c1=O | i | i | i | i | i | i
O=C(Nc1ccc(Oc2ccc(Cl)cc2)c(Cl)c1)c1cc(I)cc(I)c1O | 65.5 | 82.2 | i | i | 57.0 | 72.1
COc1ccc(/C=C/C(=O)Oc2ccc(C)cc2)cc1 | i | i | i | i | i | i
COc1cc(C(=O)N2CCCCC2c2cc(C(=O)NCc3cccnc3)no2)cc(OC)c1C (configuration not stated) | i | i | i | i | i | i
COc1cc(SC)ccc1C(=O)Nc1ccc(Cl)cn1 | i | i | -69 | 53 | 91 | 74
Cc1ccc(-c2nc(N)c3c(-c4ccc(C)cc4)nn(C(C)(C)C)c3n2)cc1 | i | i | i | i | i | i
SMILES | CF NFkB inh | Peg3 promoter | KKLEB tox | HIF-2a block | TWEAK Fn14 block | TROY signal inh
Cc1ccc(NC(=O)CSc2nc3ccc(Nc4nc(N5CCOCC5)nc(N5CCOCC5)n4)cc3s2)cc1 | i | i | i | i | i | i
CCC[C@@H](CN[C@@H](CNC)C(C)C)NCCCCc1ccccc1 | i | 58.8 | i | i | i | i
NC(=S)N/N=C\c1c2ccccc2cc2ccccc12 | i | i | i | i | i | i
COc1ccc(OC)c2nc3c(C(=O)NCCN(C)C)cccc3nc12 | i | 90 | i | i | i | i
COc1ccccc1CCC(=O)Nc1nc2ccccc2[nH]1 | i | i | i | i | 50 | i
Cn1ccc2c(-c3cccc(C=O)c3F)cc3c(c21)C1CCC3C1 (configuration not stated) | i | i | i | i | 50.6 | 54.9
Cc1ccc(-c2nc(S(=O)(=O)c3ccc(C)cc3)c(N3CCOCC3)o2)cc1 | i | i | i | i | 65 | i
CNc1nc(Cl)nc2ncn(C)c12 | i | i | i | i | i | i
CC1NC(=S)N(Cc2ccccc2)C1=O (configuration not stated) | i | i | i | i | i | i
O=C1C(Cl)=C(NCCN2CCOCC2)C(=O)c2ccccc21 | i | i | i | i | i | i
COC(=O)c1ccc(NCc2c(O)ccc(O)c2Br)cc1Cl | i | i | i | i | 80 | i
COc1ccc2nc(C)cc(Sc3nc4ccccc4s3)c2c1 | 64 | 67 | i | i | 88 | i
COC(=O)C[C@@H]1CC[C@H](NC(=O)c2ccc3c(c2)OCO3)[C@@H](CO)O1 | nt | nt | nt | i | nt | nt
Nc1nonc1-n1nnc(C(=O)N/N=C/c2cc(Cl)ccc2O)c1CN1CCCCCC1 | i | 53.7 | i | i | i | i
NC(=N\N=Cc1ccccc1)/C(N)=N/N=Cc1ccccc1 | i | i | i | i | i | i
Cc1ccc(C(=O)Nc2ccc(Cl)cn2)cc1 | i | i | i | i | 56 | i
O=C1c2cccc(NCCCNCCO)c2C(=O)c2cccc(NCCCNCCO)c21 | i | 109 | i | 48 | i | i
O=C1CC(=O)N(Cc2ccco2)C(=S)N1 | i | i | i | i | 51.3 | i
COc1ccc(CCN=Cc2c(C)[nH]n(-c3ccc([N+](=O)[O-])cc3)c2=O)cc1OC | i | i | i | i | i | i
CCOC(=O)c1oc2ccccc2c1CSc1nnc(-c2ccco2)o1 | i | i | i | i | 59 | i
CCOC(=O)C(Cc1ccc(O)c([N+](=O)[O-])c1)N1C(=O)c2ccccc2C1=O (configuration not stated) | i | i | i | i | i | i
COc1ccc(NC(=O)COC(=O)c2ccc(OCc3ccccc3Cl)c(OC)c2)c(OC)c1 | 61 | i | -75 | i | i | i
CN(C)CCCn1c(=O)n(CCc2ccccc2)c(=O)c2c3c(sc21)CCCCC3 | i | 101.1 | i | i | i | i
CC1CCc2nc(NC(=O)CSc3nc4ccccc4o3)sc2C1 (configuration not stated) | i | i | i | i | 93 | 86
CC(=O)Nc1cccc(-c2ccnc3c2CC(C(=O)Nc2ccc(C(C)C)cc2)O3)c1 (configuration not stated) | i | i | i | i | i | i
COc1ccc(C2(O)CCN(CC(=O)Nc3nc(-c4ccccc4)cs3)CC2)cc1 | i | i | i | i | 83 | i
